The text below walks through data of PubChem BioAssay AID1578 (Sanford-Burnham Center for Chemical Genomics, 2009).

Values joined by “and” are separate entries in the source; they are usually repeats but may differ in a detail not shown here. Identical values can stand only once. The campaign covered roughly 290,000 compounds. About 3,000 (1%) were called active. The sample as a whole holds a higher share of actives than the screen did. A number with no mark means an inactive call. No stated cut-off is given here; in the data, active means inhibition mostly above about 36% (no sharp cut-off); inactive means mostly below about 34%.

A short description of this assay: inhibition of NOD1-driven NF-kB reporter – cell-based, luminescence, uHTS, primary screen (AID 1578).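 Further: HEK-293T reporter cells stimulated with the NOD1 agonist gamma-tri-DAP.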 Conditions: NOD1-driven NF-kB luciferase reporter cells, at 4 µM, active compounds read high. Background: Reporter assays use an easily measured gene product as a stand-in for the process of interest.
`COc1ccc(Cl)cc1NC(=O)CSc1nc(C)cc(C)n1`: the inhibition was -29.7%.

Consider `Cc1ccccc1-n1c(=O)cc(NCc2ccc3c(c2)OCO3)[nH]c1=O`, for which the inhibition is -1.9%.

Consider `COc1ccccc1-c1cc(C(=O)N/N=C/c2sccc2C)c2ccccc2n1`, for which the inhibition is -11.4%.

Turning to `C#CCN1C(=O)C(O)(CC(=O)/C=C/c2ccco2)c2ccccc21` (stereo unspecified), the inhibition is -14.4%.

Consider `COc1ccc(C(=O)/C=C/c2cccc(OCc3ccccc3)c2)cc1CSCC(=O)O`, for which the inhibition was 11.8%.

Turning to `C[C@@H]1CC[C@@]2(O[C@H](CCO)C[C@@H](O)[C@@H]2O)O1`, the inhibition was -47.3%.

Take `Cc1c(Cl)cccc1NC(=O)NNC(=O)CCc1ccccc1`: the inhibition is 28%.

For the compound `CCCC(=O)NC(=S)Nc1cccc(Cl)c1N1CCCCC1`, the inhibition is -26.4%.

In the case of `CCOC(=O)c1ccc(NC(=O)CN2CCc3ccccc3C2)cc1`, the inhibition was -2.1%.

Turning to `CCCCCCCCCCCC(=O)NC(C(=O)O)C(O)c1ccccc1` (stereo unspecified), the inhibition was 55.2% (active).

`Oc1ccc(Nc2ccnc3cc(Cl)ccc23)cc1`: the inhibition was 53.4% (active).

On to `O=C(Nc1ccccc1)c1nnsc1S(=O)(=O)c1ccc(Cl)cc1`, for which the inhibition is 67.9%.

As to `O=C(NC(=S)NCc1ccccc1)C1CCCCC1`, the inhibition was 11.8%.

As for `Cc1nn(C(=O)c2ccco2)c(C)c1Sc1ccc([N+](=O)[O-])cc1`, the inhibition is -7.1%.

For the compound `Cc1nnc(SCC(=O)O)s1`, the inhibition is -10.4%.

On to `Cc1ccc(C(=O)Nc2ncn[nH]2)cc1`, for which the inhibition was -32.8%.

`CCS(=O)(=O)N1CCN(S(=O)(=O)c2ccc3c(c2)OCCO3)CC1`: the inhibition was 24.1%.

For `CC(=O)Nc1cccc(Cl)c1C(=O)O`, the inhibition is -21.4%.

Consider `O=C(NCc1ccc2c(c1)OCO2)c1cc2ccccc2oc1=O`, for which the inhibition is 11.3%.

Take `COC(=O)c1cccc(NC(=O)NC(=O)c2ccc(Cl)cc2)c1`: the inhibition is 11.7%.

In the case of `COc1ccccc1-n1c(-c2ccccc2)c[n+]2c1CCc1ccccc1-2`, the inhibition was 52.9% (active) and 68.6% (active).

Regarding `O=C(COc1ccccc1)NNc1c2ccccc2nc2ccccc12`, the inhibition was 40.5%.

`CC1=Nc2cc(C(=O)NCCCOC(C)C)ccc2Sc2ccccc21`: the inhibition was 3.6%.

On to `CCn1c(C)c(C(C)=O)cc(C#N)c1=O`, for which the inhibition was -4.6%.

In the case of `NCC(=O)c1cccc2ccc[n+]([O-])c12`, the inhibition is -2.6%.

On to `CNC(=S)N/N=C/c1c(C)c(C(=O)c2ccc(F)cc2)n2ccccc12`, for which the inhibition was 0.6%.

For the compound `O=C(Nc1ccc(-c2nc3ccccc3o2)cc1)c1cccnc1`, the inhibition is -1.6%.

As to `COc1ccc2[nH]cc(C(=O)CN3CCN(C/C=C/c4ccccc4)CC3)c2c1`, the inhibition was -1.2%.

Take `COC(=O)CC1=NN(c2nc3ccccc3s2)C(=O)/C1=C/N(C)C`: the inhibition was -19.7%.

Regarding `Cc1cc(Nc2ccccc2)nc(NCc2ccccc2)n1`, the inhibition was 52.7%.

Turning to `COc1cc(NC(=O)COc2ccc(Cl)cc2)ccc1-c1cc2ccccc2oc1=O`, the inhibition was 12.1%.

Turning to `N/C(=N\OCc1ccc([N+](=O)[O-])cc1)c1ccccn1`, the inhibition is 88.4% (active).

As to `CN(C(=O)COc1ccccc1C(=O)NCCc1ccccc1)c1ccccc1`, the inhibition was -33.9%.

For `COCCn1c(C)cc(C(=O)CSc2nc3ccccc3s2)c1C`, the inhibition is 54%.

With `CCOc1ccc(OCc2cccc(C(=O)N3CCCC3)c2)cc1`, the inhibition is -38%.

As for `O=C(/C=C/c1ccc(F)cc1)NC(=S)NC1CCCCC1`, the inhibition was 36.3% (active).

Take `COc1ccc2cc3cc(C(=O)NCCC(C)C)oc3nc2c1`: the inhibition is -9.5%.

With `C=C1CCC[C@]2(C)C[C@H]3OC(=O)C(CN4CCOCC4)[C@H]3C[C@@H]12` (stereo partly specified), the inhibition is 2.5%.

As to `Cc1ccccc1NC(=O)COC(=O)C1(C)CC1(Cl)Cl` (stereo unspecified), the inhibition was -11.4%.

In the case of `O=C(CCNS(=O)(=O)c1ccccc1)N1CCOCC1`, the inhibition is -19.5%.

With `CCOc1ccc2c(c1)OC(c1ccccc1)(C(F)(F)F)NC2=O` (stereo unspecified), the inhibition is -42.1%.

In the case of `N#C/C(=C(\O)c1cc(Cl)sc1Cl)c1nc2ccccc2[nH]1`, the inhibition was 64.5% (active).

As to `Cc1ccc(N2CCC(N3CCN(C4CCCCC4)C(CCO)C3)CC2)cc1` (stereo unspecified), the inhibition is -17.5%.

Turning to `CC1=NNC(=O)/C1=C\c1cn(-c2ccccc2)nc1-c1ccc(F)cc1`, the inhibition is -39.1%.

Turning to `COc1ccc(OCCN2CCN(C(=O)c3ccc(OC)c(OC)c3)CC2)cc1`, the inhibition is -11.7%.

Consider `CCCCCCCCCCCCCCCC[n+]1cccc2ccccc21`, for which the inhibition was 37.4%.

Turning to `O=C(c1cccc(Oc2ccc([N+](=O)[O-])cc2Cl)c1)N1CCOCC1`, the inhibition was -7.9%.

Consider `COc1ccc(NC(=O)c2cc([N+](=O)[O-])ccc2O)cc1`, for which the inhibition is 99.1% (active).

Regarding `CCCOC(=O)c1[nH]c2c(c1C)C(=O)CC(c1ccc(OC)c(OC)c1)C2` (stereo unspecified), the inhibition was -5.9%.

Consider `O=S(=O)(/N=C(/NC(=S)Nc1ccccc1)c1ccccc1)c1ccc(Cl)cc1`, for which the inhibition is -32.1%.

Regarding `COc1ccc(-c2ccc(C(C)=O)cc2)cc1[C@H]1[C@H]2C=CC[C@@H](C)[C@@H]2C(=O)N1Cc1ccccc1`, the inhibition is -4.4%.

Take `O=C(CC1S/C(=N/N=C/c2cccnc2)NC1=O)Nc1ccccc1` (stereo unspecified): the inhibition was -13.1%.

In the case of `CCOc1cccc(C(=O)Nc2ccc(S(=O)(=O)Nc3cc(C)on3)cc2)c1`, the inhibition is -2%.

For `Cc1cccc(-c2oc3ccccc3c2C#CCCO)c1`, the inhibition was -12.5%.

Regarding `COc1ccc(Cc2nc3ccc(C(=O)NC(C)c4cnn(C)c4)cc3o2)cc1` (stereo unspecified), the inhibition was -4.3%.

With `O=C(NNS(=O)(=O)c1ccc([N+](=O)[O-])cc1)C(=O)Nc1cccc(C(=O)O)c1`, the inhibition was -14.5%.

For the compound `Cc1ccc(CN2C3CCCC2CC(NC(=O)c2ccc(C)cc2)C3)cc1` (stereo unspecified), the inhibition was -21.4%.

`O=C(/C=C/c1ccc(OCCCF)cc1)Nc1ccnc(-c2ccncc2)n1`: the inhibition was 89.5% (active).

Turning to `O=C(COc1ccccc1)NCc1ccc(-n2cccc2)cc1`, the inhibition is -34.8%.

For `CCOC(=O)c1c(NC(=O)C(=O)N/N=C/c2ccc(O)c(OC)c2)sc2c1CCCCC2`, the inhibition was 81.2% (active).

For the compound `CCCC(=O)C1=C(O)C(C(=O)OC)C(C)(C)CC1=Nc1ccc(OC)cc1` (stereo unspecified), the inhibition is -37.1%.

For `O=C(O)c1c2c(nc3ccccc13)/C(=C/c1ccc(O)cc1)CCC2`, the inhibition is -23.9%.

For `CC(=O)CSc1ncnc2sc3c(c12)CCC3`, the inhibition is 13.2%.

Regarding `C=CCc1cccc(/C=N/NC(=O)C(C)Nc2cccc(C)c2)c1O` (stereo unspecified), the inhibition was 53.5% (active).

For `CC(Sc1nc(N)c2c3c(sc2n1)CSC(C)(C)C3)C(=O)Nc1ccccc1` (stereo unspecified), the inhibition is 66.5% (active).

Regarding `O=C(NNC1=Nc2ccccc2SC1)c1ccccc1F`, the inhibition is 1.9%.

Take `O=C(Cc1ccccc1)NNC(=O)Nc1ccccc1`: the inhibition was -23.5%.

On to `CC(=O)OC1C2CCC1C([N+]1(C)CCCCC1)CC2` (stereo unspecified), for which the inhibition is -31.7%.

On to `CN(c1ccc2nc3ccccc3c(=O)n2n1)C1CCCCC1`, for which the inhibition was 92.5% (active).

Consider `O=C(CSc1nnnn1-c1ccc2c(c1)OCCO2)Nc1nc2c(s1)CCCC2`, for which the inhibition is 58.5% (active).

Regarding `COc1ccc(/C=N\n2nnc3ccccc32)cc1`, the inhibition is 42% (active).

Turning to `COc1cc(Cl)ccc1OCc1cc(C(=O)N(C)Cc2cccc3cnccc23)no1`, the inhibition was 11.4%.

`O=C1c2ccccc2C2=Nc3ccccc3SC(c3cccc(F)c3)C12` (stereo unspecified): the inhibition was 49.7%.

Take `CCOc1ccc(C(=O)C(CN2CCOCC2)c2ccccc2)cc1` (stereo unspecified): the inhibition was -28.1%.

Regarding `Cn1c(=O)c2nc(Cl)c(-c3ccccc3)nc2n(C)c1=O`, the inhibition was -30.8%.

`COc1cccc(-c2nnc3sc(C4CCCCC4)nn23)c1`: the inhibition was 96.4% (active).

On to `O=C(Nc1ccccc1)Nc1cc(OCC(F)(F)F)cc(OCC(F)(F)F)c1`, for which the inhibition is -5.2%.

In the case of `Cc1cc(C(=O)CSc2nnc(-c3ccco3)o2)c(C)n1CC1COc2ccccc2O1` (stereo unspecified), the inhibition is 43.4%.

As to `CC(=O)c1ccc(NC(=O)CCc2nnc3ccc(N4CCC5(CC4)OCCO5)nn23)cc1`, the inhibition was -15.6%.

Turning to `O=C(CCc1nc(-c2ccccc2)no1)NCc1ccco1`, the inhibition is 11%.

On to `O=C1N/C(=N\N=C\c2cccnc2)SC1Cc1ccc(SC(F)F)cc1` (stereo unspecified), for which the inhibition was 106% (active).

`CCC(NC(=O)c1cc(COc2ccc(OC)cc2Cl)on1)c1ccncc1` (stereo unspecified): the inhibition was -10.3%.

Regarding `Cc1ccc(-c2csc(Nc3ccc(C(=O)O)cc3)[n+]2Cc2ccccc2)cc1`, the inhibition was 17.8%.

Consider `Cc1cc(C)nc(SCC(=O)Nc2ncc(C(F)(F)F)cc2Cl)n1`, for which the inhibition is -28.9%.

On to `COc1ccc(Oc2ccc(/C=N/NC(=O)c3cccnc3)cc2[N+](=O)[O-])cc1`, for which the inhibition is -17.7%.

As to `Cc1cc(Cl)ccc1OC(C)C(=O)Nc1ccc(C(=O)Nc2ccccc2C(=O)O)cc1` (stereo unspecified), the inhibition was 82.7% (active).

Consider `O=C(c1ccc(Br)cc1)C(CN1CCOCC1)c1ccccc1` (stereo unspecified), for which the inhibition is 5.4%.

For the compound `CCOC(=O)c1ccccc1NC(=O)c1c(F)c(F)c(F)c(F)c1F`, the inhibition is -18.5%.

`O=C(N/N=C(\c1ccccc1)c1ccccn1)c1cccc([N+](=O)[O-])c1`: the inhibition was 103% (active).

`COc1ccc(C(=O)n2c(N)nc3ccccc32)cc1OC`: the inhibition is -61.2%.

For the compound `CC(C)N1C/C(=C/c2ccsc2)C(=O)/C(=C/c2ccsc2)C1`, the inhibition was 80.5% (active).

For the compound `CCCCNCc1cc(Cl)c(OCCC)c(OCC)c1`, the inhibition was -20.5%.

In the case of `COc1ccc(C(=O)NCCCc2nc3ccccc3n2Cc2ccccc2C)cc1OC`, the inhibition was -9.4%.

Take `COc1ccc(-n2c(C)cc(C3=NNC(=NC4CC4)SC3)c2C)cc1`: the inhibition was -7.5%.

As to `CCOC(=O)c1cnc(Nc2nc3ccccc3o2)nc1C`, the inhibition was 78.1% (active).

Consider `C=C(C)CN(CC)c1nc(N)c2c(N)nc3c(c2c1C#N)CC(=O)N3C12CC3CC(CC(C3)C1)C2`, for which the inhibition was -11.3%.

One may read the inhibition as the drop in the measured response relative to a control, in per cent.
